# Shown are actives, neighbours in structure and some others; about 6% of the full set was active somewhere.
# TSHR ag: agonists of human thyroid stimulating hormone receptor; P16473; HEK293-CNG-TSHR cells (CNG channel as cAMP sensor), membrane potential dye, cAMP; Potency, µM (series often up to 57.1 µM), for inactives: at the top dose activation, actives largely listed as activators; hit rate 0.48% among 73,000; active = well fitted activation curve with a large enough effect in the main read-out, with a control signal flat, not every such curve was filed as active; inconclusive = small, poorly fitted or top-dose-only effect, or a change in a side signal; inactive = no such curve, though single readings can be large or run the other way; % of control where 0% means no effect;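 note: the control signal comes from parental cells without the receptor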
# Target sequence (P16473 whole entry, looked up): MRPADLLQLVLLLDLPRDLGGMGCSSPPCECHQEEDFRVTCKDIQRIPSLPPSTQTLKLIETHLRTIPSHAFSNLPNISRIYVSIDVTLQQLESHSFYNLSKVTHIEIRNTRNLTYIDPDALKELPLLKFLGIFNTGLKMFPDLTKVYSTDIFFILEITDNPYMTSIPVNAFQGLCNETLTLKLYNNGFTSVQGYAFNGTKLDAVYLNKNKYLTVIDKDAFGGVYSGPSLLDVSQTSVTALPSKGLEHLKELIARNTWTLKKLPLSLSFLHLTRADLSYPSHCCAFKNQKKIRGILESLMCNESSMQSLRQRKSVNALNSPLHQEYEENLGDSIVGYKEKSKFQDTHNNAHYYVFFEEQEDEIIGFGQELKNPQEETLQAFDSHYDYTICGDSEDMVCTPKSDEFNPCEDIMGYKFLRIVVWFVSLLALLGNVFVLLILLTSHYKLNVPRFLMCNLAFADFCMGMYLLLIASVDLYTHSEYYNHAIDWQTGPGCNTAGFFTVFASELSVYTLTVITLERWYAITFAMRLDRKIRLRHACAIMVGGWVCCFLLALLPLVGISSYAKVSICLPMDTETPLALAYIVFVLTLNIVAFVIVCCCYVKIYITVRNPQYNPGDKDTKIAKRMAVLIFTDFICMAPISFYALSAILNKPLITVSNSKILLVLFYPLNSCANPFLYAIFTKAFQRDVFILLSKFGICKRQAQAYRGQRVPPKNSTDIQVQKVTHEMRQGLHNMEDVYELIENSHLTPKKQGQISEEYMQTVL
#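 HEK 293 cells stably expressing TSHR and a modified CNG channel, with CNG-only parental cells as counterscreen, were preloaded 60 min at room temperature with membrane potential dye containing 100 uM RO 20-1724. Compound exposure was 30 min, and depolarization was read as fluorescence at 590 nm.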
# HEK293 cAMP ctrl: raises cAMP in parental HEK293 cells, TSHR agonist counter-screen | parental HEK293 CNG cAMP sensor, membrane potential fluorescence | Potency, µM (series often up to 57.1 µM), without a hit: at the highest dose activation, hits mostly activators | hit rate 2.5% among 73,000; note: % of control where 0% means no effect; nearly all actives have a fitted effect of over 55% in size
#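 Counterscreen for endogenous-receptor signalling: CNG-channel HEK 293 cells report cAMP rise by membrane depolarization. After 60 min dye equilibration with 100 uM RO 20-1724, compounds incubated 30 min before bottom-read fluorescence at 590 nm.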
# CRE Fsk mod: alters forskolin-stimulated CRE reporter signaling in CHO cells; CHO CRE-bla reporter (cAMP response element driving beta-lactamase), forskolin EC10, beta-lactamase ratio; Potency, µM (doses to about 38.2 µM), for inactives: at the highest dose activity change, negative = inhibition, most hits filed as activators; hit rate 2.5% among 71,000; active = well fitted activation curve with a large enough effect in the signal ratio, with a control signal flat, not every such curve was filed as active; inconclusive = small, poorly fitted or top-dose-only effect, or effect the other way, or a change in a side signal; the % refers to the signal ratio; note: % of control where 0% means no effect
#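 Cells were plated overnight at 37 °C, exposed to compound titrations plus EC10 NKH 477 for 3 h, then given CCF4 dye for 2 h at room temperature. Blue/green (460/530 nm) ratio was converted to %Activity and AC50 values calculated.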
# ERK AVP inh: vasopressin-driven ERK pathway inhibition; hit rate 0.99% among 72,000; AID 995; HEK293-V1b, vasopressin-stimulated pERK AlphaScreen; Potency, µM (top dose mostly 57.5 µM), inactives show top-dose activity, negative = inhibition, most hits filed as inhibitors; note: % is set by controls: 0 for no effect and ±100 for the full control effect; nearly all actives have a fitted effect of over 55% in size
#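 qHTS, compounds titrated on V1b-expressing HEK293 cells. Preincubation 30 min at 37C, vasopressin 25 nM for 5 min, lysis 10 min, bead incubation 5 hr at room temperature.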
# * hit, by the source's call; i = inactive; ? = inconclusive; . = not tested or not shown; [ ] = dose if it differs, or a comment. Unless noted, calls come from the whole dose curve; as a rule, active = well fitted curve in the direction sought with a large enough effect; inconclusive = small, poorly fitted or top-dose-only effect, or another doubt; inactive = no such curve, though single readings can be large; an effect the other way counts as inactive or inconclusive. Potency is the fitted concentration of half-maximal effect.
SMILES,TSHR ag,HEK293 cAMP ctrl,CRE Fsk mod,ERK AVP inh
O=c1c(-c2cccs2)nc2cnc(Oc3cccc(Cl)c3)nc2n1C1CC1,14%,0%,?,6%
C=C(CO)[C@H]1Cc2c(ccc3c(=O)c4c(oc23)COc2cc(OC)c(OC)cc2-4)O1,-9%,-4%,?,.
COc1cccc(NC(=O)c2ccncc2)c1,3%,17%,6%,26%
CC(C)C(c1nnnn1C1CCCC1)N(C)C1CCCCC1 (centres undefined),?,20µM*,0%,-19%
N#CC(C#N)=c1ccc2c(c1)NC1(CCCCC1)N=2,?,-65%,?,16µM*
COC(=O)c1ccccc1NC(=O)c1sc(N)nc1C,-1%,5%,16µM*,?
COCCNC(=O)C(c1ccccc1C)N(CCOC)C(=O)Cn1nnc2ccccc21 (centres undefined),1%,11%,-1%,29%
O=C1c2ccccc2C(Nc2ccc3c(c2)OCO3)N1Cc1ccc2c(c1)OCO2 (centres undefined),?,?,10%,2%
N#Cc1c(NC(=O)CSc2n[nH]c(Cc3ccccc3)n2)oc(-c2ccccc2)c1-c1ccccc1,28%,17%,?,-12%
COc1cccc2[nH]c3c(N4CCC(C)CC4)ncnc3c12,-42%,-9%,4µM*,-19%
COc1ccc(-c2coc3ccc(OC4OC(COC(C)=O)C(OC(C)=O)C(OC(C)=O)C4OC(C)=O)c(OC(C)=O)c3c2=O)cc1 (centres undefined),.,.,.,-13%
CCCc1nc(N)c(C#N)c(N)c1C#N,-9%,0%,5µM*,?
CSc1ccccc1NC(=O)c1c(C)noc1C,21%,29%,13µM*,52%
c1cnc(N2CCN(Cc3ccc4c(c3)OCO4)CC2)nc1,14%,16%,-16%,27%
O=C1CCC[C@H]2OC12[C@@H](O)CCc1ccccc1 (some centres undefined),-6%[11.4 µM],2%[11.4 µM],.,7%[11.5 µM]
COC(=O)NC(CC(C)=O)c1ccc(Cl)cc1 (centres undefined),1%[11.4 µM],-1%[11.4 µM],.,21%[11.5 µM]
COc1ccc(C2c3sc(=O)[nH]c3SC3C4CCC(C4)C23)cc1 (centres undefined),7%[11.4 µM],19%,?,-14%
CN(C)Cc1ccccc1-c1cncnc1NCc1cccs1,6%,6%,0%,-6%
O=C(Cc1cccs1)N(Cc1ccco1)C1(C(=O)NC2CCCC2)CCCCC1,?,0.13µM*,?,10%
CO[C@@H]1COC(=O)CCC[C@@H](C)[C@H](OC)COC(=O)[C@H](Cc2ccccc2)NC(=O)C/C=C\[C@H]1C,2%[11.4 µM],20%[11.4 µM],.,13%[11.5 µM]
COc1ccc(C2=NOC(C(=O)N3CCCc4ccccc43)C2)cc1 (centres undefined),8%,29%,-19%,0%
CCC(C)(C(=O)NC1CCCCC1)N(Cc1ccco1)C(=O)c1cnccn1 (centres undefined),?,3.2µM*,-5%,-12%
Cc1cc(C)c2c(-n3cccc3)c(C(=O)O)sc2n1,?,?,-5%,31%
O=C(CSc1nc2ccccc2c(=O)[nH]1)c1cccs1,16%,10%,?,-11%
O=C(CSc1nnc(-c2ccc(Cl)cc2)n1Cc1ccco1)c1cccs1,?,16µM*,?,15%
SMILES,TSHR ag,HEK293 cAMP ctrl,CRE Fsk mod,ERK AVP inh
COc1ccccc1-c1ccc2ncnc(Nc3ccccc3)c2c1,?,16µM*,?,-7%
COc1ccc(-n2c(SCc3nnc(-c4ccccc4)o3)nnc2-c2ccccc2)cc1,?,20µM*,-2%,8%
CC(=O)OC[C@H]1O[C@@H](ON=C(C)C)[C@H](OC(C)=O)[C@@H](OC(C)=O)[C@H]1OC(C)=O,13%[11.4 µM],-5%[11.4 µM],.,6%[11.5 µM]
COC(=O)c1ccc(C(NC(=O)c2ccco2)[C@]2(C)C[C@H]2C2CCCCC2)cc1 (some centres undefined),?,?,?,26%
CCOC(=O)c1c(C)nc2sccn12,3%,5%,13µM*,?
CCOC(=O)CSc1nc2sc3c(c2c(=O)n1CC)CC(C)(C)OC3,7%,6%,?,?
CCOCCCNC(=O)c1cc2c(=O)n3cccc(C)c3nc2n1C,-1%,6%,0.25µM*,.
Cc1ccc(-n2ncc3c(=O)n(Cc4ccccn4)cnc32)cc1C,15%,22%,8%,-10%
C=Cc1c(C)c2cc3nc(cc4[nH]c(cc5nc(cc1[nH]2)C(C)=C5CCC(=O)O)c(CCC(=O)OC)c4C)[C@@]1(C)C3=CC=C(C(=O)OC)[C@H]1C(=O)OC (tested in a mixture with another compound),-7%[25.6 µM],-19%[25.6 µM],?,i
CCCc1nc(SCC(=O)Nc2cc(C)on2)c2ccccc2n1,8%,-13%,-7%,4%
c1ccc(C(c2ccccc2)N2CC3(CCNCC3)C2)cc1,-3%,18%,-8%,-18%
Cc1cc(NC(=O)CSc2nnc(COc3cccc(C)c3C)n2Cc2ccco2)no1,-7%,7%,-7%,-8%
CCOC(=O)C1CCCN(C(=O)c2cc3c(-c4cccc(OC)c4)nn(C)c3s2)C1 (centres undefined),.,16%,3.2µM*,11%
CCOC(=O)c1cc2c(=O)n3ccccc3nc2n(Cc2ccccc2)c1=N,-10%,-20%,-20%,5%
COc1cc2cc(C(c3nnnn3C3CCCCC3)N(C)C3CCCCC3)c(=O)[nH]c2cc1OC (centres undefined),?,?,13µM*,-24%
O=C(NC1CCCC1)C(c1cccs1)N(Cc1ccco1)C(=O)Cn1nnc(-c2cccs2)n1 (centres undefined),?,20µM*,2%,-12%
CCC(O)OC(O)CC (centres undefined),?,-7%,-12%,-15%
COc1ccc(CCn2c(=N)c(C(=O)N3CCN(C)CC3)cc3c(=O)n4ccccc4nc32)cc1,?,-62%,13µM*,?
Cc1occc1-c1nnc(SCC(=O)c2cc3ccccc3oc2=O)o1,9%,6%,-14%,16µM*
O=C(Nc1nc2c(Cl)cccc2s1)c1ccc(Br)o1,?,?,-1%,25µM*
Cc1nc2cnc(N3CCN(C)CC3)nc2n(C2CC2)c1=O,-3%,2%,-6%,?
COc1cccc(-c2nc(CS(=O)CC(=O)NCc3ccc4c(c3)OCO4)c(C)o2)c1 (centres undefined),11%,17%,-5%,?
COc1ccc(C(=O)COC(=O)c2ccc(OC)c(OC)c2)cc1OC,?,?,?,-22%
COc1ccccc1CC(Cc1nc2ccccc2[nH]1)c1nc2ccccc2[nH]1 (centres undefined),.,.,.,32µM*
COc1ccc(-c2nnc3sc(-c4ccccn4)nn23)cc1,8%,7%,22%,-24%
SMILES,TSHR ag,HEK293 cAMP ctrl,CRE Fsk mod,ERK AVP inh
Cc1cc(NC(=O)c2cc(-c3ccncc3)nc3c(C)cccc23)no1,?,32µM*,?,-17%
COc1ccccc1N=c1oc2cc(O)ccc2cc1C(N)=O,.,5%,?,-6%
CCc1c2c(nc3c(C(C)C)cccc13)-c1cccc(=O)n1C2,?,25µM*,?,-8%
CCCn1c(=N)c(C(=O)NCC2CCCO2)cc2c(=O)n3cccc(C)c3nc21 (centres undefined),.,-7%,13µM*,-11%
CCN(CCCNC(=O)CCc1nc(-c2ccc(OC)cc2)no1)c1cccc(C)c1,13µM*,18%,20%,11%
O=C(c1ccco1)N1CCC2(CC1)CCN(C(c1ccccc1)c1ccccc1)CC2,0%,7%,-12%,?
CCc1nc(SCC(=O)Nc2cc(C)on2)c2c(C)c(C)sc2n1,?,?,2.5µM*,-4%
Cc1cc2c(nc1C)CCCN2C[C@@H](O)CN1CCN(C)CC1,-2%[11.4 µM],1%[11.4 µM],.,15%[11.5 µM]

# Screening data deposited in PubChem by National Center for Advancing Translational Sciences (NCATS).
